KB-3-1 cytotox – KB-3-1 parental cell cytotoxicity. AID 1347075. Potency, µM (doses to about 46.1 µM), hits mostly cytotoxic. 400,000 tested, 1.4% active. KB-3-1 viability, CellTiter-Glo ATP luminescence, 72 h; further: nearly all actives have a fitted effect of over 60% in size
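Cytotoxicity in the drug-sensitive parental line KB-3-1 was scored as loss of CellTiter-Glo luminescence following 72 h incubation with compound. Values come from curve fitting of normalized concentration-response data.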
MCF10A rerep – inducers of DNA re-replication in MCF 10A breast cells | MCF 10A DNA re-replication, Hoechst nuclear intensity, 48 h | Potency, µM (titrated, usually from 46.1 µM), actives largely listed as activators | 350,000 tested, 2.9% active | AID 624296; further: nearly all actives have a fitted effect of over 50% in size
ELG1 repair inh – ELG1-dependent DNA repair inhibition; Potency, µM (top dose mostly 46.1 µM), usual class: inhibitors; 330,000 tested, 2.3% active; HEK293T ELG1-luciferase reporter, luminescence, 16 h; DNA damage induced by 5-fluorouridine; further: nearly all actives have a fitted effect of over 55% in size
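Overnight (16 hr) co-exposure of 2,000 cells/well to 5-fluorouridine and compound at 37 °C preceded detection. Luciferase was quantified via ONE-Glo luminescence; loss of signal denotes inhibition.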
KB-V1 MDR tox – kills drug-selected multidrug resistant KB-V1 cells. KB-V1 MDR cells viability, CellTiter-Glo, 72 h. Potency, µM (series often up to 46.1 µM), most hits filed as cytotoxic. 400,000 tested, 3.4% active; further: nearly all actives have a fitted effect of over 60% in size
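KB-V1 cells (P-gp-expressing MDR subline of KB-3-1) in phenol-red-free DMEM with 10% FBS were exposed to library compounds over a concentration series for 72 h at 37 degrees C. Viability read by CellTiter-Glo luminescence; concentration-effect curves fitted after normalization.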
SW480 rereplic – inducers of DNA re-replication in SW480 colon cancer cells; SW480 DNA re-replication, Hoechst DNA content imaging, 48 h; Potency, µM (highest dose often 46.1 µM), most hits filed as activators; 340,000 tested, 1.8% active; AID 624297; further: nearly all actives have a fitted effect of over 55% in size
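Image-based read-out: total Hoechst fluorescence of nuclei (405 nm excitation, 500-530 nm emission), with hits raising the fraction of high-intensity nuclei. SW480 colon cells incubated 48 hr with compounds at 37 C.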
Hits are given with their value. An excerpt weighted towards active compounds, which were near 8.2% of everything screened. The call rests on the fitted dose curve; in most records, active means well fitted curve in the direction sought with a large enough effect; inconclusive means small, poorly fitted or top-dose-only effect, or another doubt; inactive means no such curve, though single readings can be large; an effect the other way counts as inactive or inconclusive.

How did C#CCn1cnc2c(cnn2-c2ccc(F)cc2)c1=O do in these assays?
KB-3-1 cytotox: inactive; KB-V1 MDR tox: inactive

What do the screens show for `CCN1CCN(c2ncc3c(n2)CC(c2ccc(OC)c(OC)c2)CC3=O)CC1` (centres undefined)?
KB-3-1 cytotox: 16.4µM; MCF10A rerep: inconclusive; ELG1 repair inh: inconclusive; KB-V1 MDR tox: 20.6µM; SW480 rereplic: inconclusive

What do the screens show for `Cc1ccc2c3c1C(=O)C(=O)N3C(C)(C)CC2C` (centres undefined)?
KB-3-1 cytotox: inactive; MCF10A rerep: 26µM; ELG1 repair inh: inactive; KB-V1 MDR tox: inactive; SW480 rereplic: inconclusive

How did Cc1nn2c(N)c(C#N)cnc2c1-c1ccc(Cl)cc1 do in these assays?
KB-3-1 cytotox: inactive; MCF10A rerep: inactive; ELG1 repair inh: inconclusive; KB-V1 MDR tox: inactive; SW480 rereplic: inactive

How did COc1ccccc1C(=O)N1CCN(c2cccc(C(F)(F)F)c2)CC1 do in these assays?
KB-3-1 cytotox: 5.2µM; MCF10A rerep: 11µM; ELG1 repair inh: inconclusive; KB-V1 MDR tox: 2.9µM; SW480 rereplic: 23µM

What do the screens show for `O=[N+]([O-])c1cc2no[n+]([O-])c2cc1N1CCCCC1`?
KB-3-1 cytotox: inconclusive; MCF10A rerep: 3.26µM; KB-V1 MDR tox: inactive; SW480 rereplic: 6.51µM

What do the screens show for `O=C(Cc1ccccc1)Nc1cc(C(=O)c2ccccc2)ccc1N1CCOCC1`?
KB-3-1 cytotox: inactive; MCF10A rerep: inactive; ELG1 repair inh: 26µM; KB-V1 MDR tox: inconclusive; SW480 rereplic: inactive

What do the screens show for `CCOC(=O)c1sc2nc3c(SCCC#N)cc(C(=O)c4cc(F)ccc4O)cn3c(=O)c2c1C`?
KB-3-1 cytotox: inactive; MCF10A rerep: inactive; ELG1 repair inh: inactive; KB-V1 MDR tox: inactive; SW480 rereplic: inactive

Results for CCOC(=O)C1CCN(C(c2ccccn2)c2c(C)[nH]c3ccccc23)CC1 (centres undefined) ?
KB-3-1 cytotox: 18µM; MCF10A rerep: 21µM; ELG1 repair inh: inactive; KB-V1 MDR tox: inactive; SW480 rereplic: inconclusive

What do the screens show for `CCOc1cc2c3c(c1)C(C)=CC(C)(C)N3C(=O)C2=O`?
KB-3-1 cytotox: 21µM; MCF10A rerep: inconclusive; ELG1 repair inh: inactive; KB-V1 MDR tox: inconclusive; SW480 rereplic: inconclusive

What do the screens show for `O=C(Nc1nnc(-c2ccccc2)o1)c1cc(Cl)sc1Cl`?
KB-3-1 cytotox: inconclusive; MCF10A rerep: inconclusive; ELG1 repair inh: inactive; KB-V1 MDR tox: inactive; SW480 rereplic: inactive

How did COCCCNC(=O)c1c(C)nn(-c2ccc(F)cc2)c1-n1cccc1 do in these assays?
KB-3-1 cytotox: inactive; KB-V1 MDR tox: inconclusive

What do the screens show for `O=C(c1cn(-c2ccccc2)nc1-c1ccccc1)N1CCN(c2ccccn2)CC1`?
KB-3-1 cytotox: inconclusive; MCF10A rerep: inconclusive; ELG1 repair inh: inconclusive; KB-V1 MDR tox: 21µM; SW480 rereplic: inconclusive

How did Cc1cc(OC(C)C(=O)NCCCn2ccnc2)c2c(C)c(C)c(=O)oc2c1 (centres undefined) do in these assays?
KB-3-1 cytotox: inactive; MCF10A rerep: inactive; ELG1 repair inh: inconclusive; KB-V1 MDR tox: inconclusive; SW480 rereplic: inactive

How did COc1ccc(CCNC(=O)CSc2cn(CCNC(=O)c3c(F)cccc3F)c3ccccc23)cc1OC do in these assays?
KB-3-1 cytotox: inactive; KB-V1 MDR tox: inactive

Results for O=C(Nc1cccc(S(=O)(=O)c2cccc(NC(=O)c3ccco3)c2)c1)c1ccco1 ?
KB-3-1 cytotox: inactive; MCF10A rerep: inactive; ELG1 repair inh: 23.1µM; KB-V1 MDR tox: inconclusive; SW480 rereplic: inactive

What do the screens show for `CCCCn1c(N)c(N(CC(C)C)C(=O)CSCc2cccc(C)c2)c(=O)[nH]c1=O`?
KB-3-1 cytotox: inconclusive; MCF10A rerep: inactive; ELG1 repair inh: inactive; KB-V1 MDR tox: inactive; SW480 rereplic: inactive

What do the screens show for `CCOC(=O)c1c(S(=O)(=O)N2CCCC(C(=O)NCc3ccc(Cl)cc3)C2)c(C)n(C)c1C` (centres undefined)?
KB-3-1 cytotox: inactive; KB-V1 MDR tox: inactive

Results for CCCCOc1ccc(Cn2c(=O)sc3ccccc32)cc1 ?
KB-3-1 cytotox: inactive; KB-V1 MDR tox: inactive

What do the screens show for `O=C(NCc1ccc(Cl)cc1)c1ccc(Cn2cc(C(F)(F)F)ccc2=O)cc1`?
KB-3-1 cytotox: inactive; MCF10A rerep: inactive; ELG1 repair inh: inactive; KB-V1 MDR tox: 16µM; SW480 rereplic: inactive

How did COc1ccc(CC(=O)NCc2cccc(CNC(=O)Cc3ccc(OC)c(OC)c3)c2)cc1OC do in these assays?
KB-3-1 cytotox: inactive; MCF10A rerep: inactive; ELG1 repair inh: inactive; KB-V1 MDR tox: inactive; SW480 rereplic: inactive

Results for CN(C)C(=O)c1cccc(-c2cc(NC=O)c3ncc(-c4ccc(F)cc4)n3c2)c1 ?
KB-3-1 cytotox: inconclusive; KB-V1 MDR tox: 20.6µM

What do the screens show for `CCOC(=O)c1cc2c(ccc3nc(C)c(C)c32)[nH]c1C`?
KB-3-1 cytotox: inactive; MCF10A rerep: 14.6µM; ELG1 repair inh: inactive; KB-V1 MDR tox: inactive; SW480 rereplic: 8.2µM

Results for CC(=O)N1c2ccc(S(=O)(=O)N3CCC(C(=O)NCc4ccc(N(C)C)cc4)CC3)cc2CC1C (centres undefined) ?
KB-3-1 cytotox: inactive; MCF10A rerep: inactive; ELG1 repair inh: inconclusive; KB-V1 MDR tox: inactive; SW480 rereplic: inactive

How did COc1cccc(-c2nc(NC3CCCC3)c3ccccc3n2)c1O do in these assays?
KB-3-1 cytotox: inactive; MCF10A rerep: inconclusive; ELG1 repair inh: 23µM; KB-V1 MDR tox: inactive; SW480 rereplic: inactive

How did CCCCCOc1ccc(Cn2c(=O)oc3ccccc32)cc1 do in these assays?
KB-3-1 cytotox: inactive; KB-V1 MDR tox: inactive

How did CC(=O)N1CC(c2ccccc2)C(c2ccc(Cl)cc2)=N1 (centres undefined) do in these assays?
KB-3-1 cytotox: inactive; MCF10A rerep: inactive; ELG1 repair inh: inactive; KB-V1 MDR tox: 15µM; SW480 rereplic: inactive

Results for O=C(NCc1ccccc1)C1Cc2c(-c3ccc4c(c3)OCO4)ccnc2O1 (centres undefined) ?
KB-3-1 cytotox: 0.82µM; KB-V1 MDR tox: 1.16µM

What do the screens show for `Cc1nc(N2CCN(C(=O)c3ccco3)CC2)c2c3c(sc2n1)CCC3`?
KB-3-1 cytotox: inconclusive; MCF10A rerep: inactive; ELG1 repair inh: 23µM; KB-V1 MDR tox: 8.2µM; SW480 rereplic: inactive

Results for CCN(C(=O)COC(=O)CCC(=O)c1cccs1)c1ccccc1 ?
KB-3-1 cytotox: inactive; MCF10A rerep: inactive; ELG1 repair inh: inconclusive; KB-V1 MDR tox: inactive; SW480 rereplic: inactive
